The nature of test [1]: P. berghei load reduction in hepatocytes – cell-based, HepG2, luciferase luminescence, HepG2 viability, primary screen (AID 624349; in the data active = parasite load remaining mostly below about 12%, no sharp cut-off; inactive = mostly above about 10%;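 also: 100% = mean of DMSO negative control wells on the same plate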). As to conditions: P. berghei liver stage in HepG2, luciferase luminescence, concentration not given here; parasite load remaining: stronger effect = lower value; viability: measured here: HepG2 viability without parasites.
Test [2] addresses 6-phosphogluconate dehydrogenase, decarboxylating (Homo sapiens) (UniProt P52209). Description: inhibition of human phosphogluconate dehydrogenase – biochemical, recombinant enzyme, NADPH absorbance, primary screen (AID 1159550;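 active = at least 20% inhibition of 6-phosphogluconate dehydrogenase activity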). As to conditions: recombinant 6PGD, NADPH absorbance 341 nm; at 10 µM; stronger effect = higher value.
Test [3] in a line: modulation of C. elegans fzo-1 (AID 1259413; call rule not given here;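 also: fzo-1 mutant C. elegans worms in liquid wells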). As to conditions: C. elegans fzo-1 modulator screen, mean read-out; stronger effect = higher value.
The nature of test [4]: EMT-state selective cytotoxicity in co-culture – imaging, PC-3E GFP, TEM4-18 mCherry, primary screen (AID 1345086;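 active = compounds killing one labelled cell type while sparing the other, by normalised counts and ratio limits, not self-fluorescent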;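 as to all read-outs here: cells exposed to compound for 72 h before imaging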;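 as to red/green cell ratio (normalised): normalised mesenchymal count divided by normalised epithelial count so high means epithelial killing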). Particulars: PC-3E GFP / TEM4-18 mCherry co-culture, imaging cell counts, at 1 µM; for red/green cell ratio (normalised): actives lie on both sides, counts scaled to control wells, 1 = unselective.
The nature of test [5]: viability loss with induced miR-34 in A549 – imaging, A549 dox-inducible miR-34, nuclei and caspase counts, primary screen (AID 1347080;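 active = compounds whose cell count with miR-34 switched on is under 0.7 times the count with it off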). Particulars: A549 miR-34 inducible, Hoechst nuclei count, 48 h.
Test [6] is described as follows: MELAS cybrid and Rieske KO viability enhancers – cell-based, MELAS cybrids, Rieske KO mouse fibroblasts, CellTiter-Glo, primary screen (AID 1508586;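 active = mean z-score across replicates of 1.96 or higher in either the MELAS or the Rieske mutant cell line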;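 also: z relative to plate mean and SD of compound and empty wells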). As to conditions: low glucose. (ATP-based viability assays read luminescence as a measure of living cells.)
For test [7], the target named is NAD(+) hydrolase SARM1 (Homo sapiens) (UniProt Q6SZW1). The test can be described thus: blocking NAD cleavage by SARM1 SAM-TIR – cell lysate, NAD-Glo luminescence (AID 1508614;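 active = compound whose remaining NAD level is above about 45 nM, limit read from the data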;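 also: higher remaining NAD means stronger inhibition of SARM1 NADase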). Particulars: SAM-TIR HEK293T lysate NADase, at 1 µM, stronger effect = higher value.
Sequence of NAD(+) hydrolase SARM1 (Homo sapiens) (Q6SZW1 whole entry, looked up, the tested form may be a part): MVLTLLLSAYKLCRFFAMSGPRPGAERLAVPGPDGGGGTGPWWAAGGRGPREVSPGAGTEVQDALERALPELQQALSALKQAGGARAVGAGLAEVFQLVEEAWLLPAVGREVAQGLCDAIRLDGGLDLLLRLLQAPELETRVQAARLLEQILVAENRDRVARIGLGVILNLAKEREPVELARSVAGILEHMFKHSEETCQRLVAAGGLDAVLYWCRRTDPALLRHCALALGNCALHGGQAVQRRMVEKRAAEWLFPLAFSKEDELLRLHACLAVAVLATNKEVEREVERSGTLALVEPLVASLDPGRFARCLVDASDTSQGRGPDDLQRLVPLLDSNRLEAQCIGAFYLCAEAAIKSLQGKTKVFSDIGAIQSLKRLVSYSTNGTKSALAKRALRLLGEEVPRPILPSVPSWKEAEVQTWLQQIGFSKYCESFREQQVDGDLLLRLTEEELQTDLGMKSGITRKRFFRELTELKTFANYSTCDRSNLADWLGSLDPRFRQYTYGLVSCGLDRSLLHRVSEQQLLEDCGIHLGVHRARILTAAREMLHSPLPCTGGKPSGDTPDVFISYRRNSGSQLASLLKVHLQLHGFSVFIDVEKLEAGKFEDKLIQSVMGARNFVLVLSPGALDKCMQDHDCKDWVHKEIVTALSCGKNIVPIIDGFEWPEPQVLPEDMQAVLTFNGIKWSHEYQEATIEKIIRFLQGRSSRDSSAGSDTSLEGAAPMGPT
The target of test [8] is Mitogen-activated protein kinase 7 (Homo sapiens) (UniProt Q13164). Description: Gal4-ERK5 driven luciferase induction – cell-based, HTS, primary screen (AID 1508626;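 active = luciferase signal above three times the same-plate solvent-only control wells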;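 also: luciferase driven by Gal4-ERK5 fusion binding five Gal4 sites before minimal TATA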). As to conditions: HeLa Gal4-ERK5 transactivation, 18 h, at 5 µM, stronger effect = higher value.
Sequence of Mitogen-activated protein kinase 7 (Homo sapiens) (Q13164 whole entry, looked up, the tested form may be a part): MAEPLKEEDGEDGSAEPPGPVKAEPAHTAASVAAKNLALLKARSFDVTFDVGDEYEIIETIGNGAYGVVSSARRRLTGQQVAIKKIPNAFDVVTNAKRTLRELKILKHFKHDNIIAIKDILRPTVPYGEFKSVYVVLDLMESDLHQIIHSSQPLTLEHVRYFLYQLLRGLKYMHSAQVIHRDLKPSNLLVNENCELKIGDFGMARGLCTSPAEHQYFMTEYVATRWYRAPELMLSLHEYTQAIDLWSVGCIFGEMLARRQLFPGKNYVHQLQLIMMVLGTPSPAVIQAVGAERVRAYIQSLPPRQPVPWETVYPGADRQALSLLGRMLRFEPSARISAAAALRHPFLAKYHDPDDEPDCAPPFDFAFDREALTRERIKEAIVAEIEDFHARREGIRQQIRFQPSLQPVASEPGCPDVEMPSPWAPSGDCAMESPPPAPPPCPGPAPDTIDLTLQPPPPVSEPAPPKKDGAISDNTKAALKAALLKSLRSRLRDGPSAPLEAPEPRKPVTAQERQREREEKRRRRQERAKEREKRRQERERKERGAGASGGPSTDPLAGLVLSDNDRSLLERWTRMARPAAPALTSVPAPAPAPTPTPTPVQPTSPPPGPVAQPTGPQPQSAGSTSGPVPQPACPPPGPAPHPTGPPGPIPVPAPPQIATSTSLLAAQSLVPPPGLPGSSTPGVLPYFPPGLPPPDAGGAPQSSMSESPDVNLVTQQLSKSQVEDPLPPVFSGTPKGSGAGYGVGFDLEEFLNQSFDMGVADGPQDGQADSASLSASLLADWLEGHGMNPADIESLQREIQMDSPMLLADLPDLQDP
The nature of test [9]: galactose survival enhancers in mitochondrial complex I cybrids – cell-based, galactose medium, ATP luminescence, primary screen (AID 1645843;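 active = z-score of at least 1.8 in each of two replicates, scored against plate mean and spread of sample wells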;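 also: positive z means more ATP and so rescue of galactose-driven cybrid death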). Particulars: complex I mutant cybrid cells, 72 h, stronger effect = higher value.
A short description of test [10]: signal quenchers or enhancers, Cy5 substrate/SSB – biochemical, NIH Clinical Collection, E. coli SSB, artefact control for HCV NS3 helicase inhibitor project (AID 743268; call rule not given here). As to conditions: Cy5-oligo bound E. coli SSB, fluorescence interference.
The subject of test [11] is Hepatitis C virus NS3 helicase. Description: blockers of NS3h binding to DNA – biochemical, fluorescence polarization, NIH Clinical Collection, primary screen (AID 743270; call rule not given here). Particulars: NS3 helicase binding to Cy5-dT15 DNA, stronger effect = higher value, concentration not given here. Background: Polarisation of emitted light reports the rotation of a fluorescent probe.
Test [12] concerns the target Single-stranded DNA-binding protein (Escherichia coli (strain K12)) (UniProt P0AGE0). The test can be described thus: SSB-ssDNA binding inhibitors – biochemical, fluorescence polarization, NIH Clinical Collection, counter-screen for HCV NS3 helicase inhibitor project (AID 743271; in the data active = inhibition above about 28%). As to conditions: E. coli SSB-DNA binding, stronger effect = higher value, concentration not given here.

A short description of test [13]: compounds distorting NS3 helicase fluorescence signal – biochemical, NIH Clinical Collection, artefact control for HCV NS3 helicase inhibitor project (AID 743272; call rule not given here;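 also: HCV NS3 helicase with a Cy5 labelled single stranded DNA probe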). As to conditions: fluorescence interference counterscreen, HCV NS3 helicase assay; stronger effect = lower value. For orientation: A counterscreen serves to expose hits that act by an unwanted route or on another target.

Test [14] deals with F380Y. The test can be described thus: BK channel mutant inhibitors and activators – cell-based, U2OS BacMam, thallium flux, beta subunits, selectivity assay, profiling panel (AID 1259406).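 Also: initial slope of Thallos dye fluorescence rise after thallium is added; log ratio against the mean of 0.3% DMSO vehicle wells on the same plate.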 Particulars: U2OS BacMam BK variants, at 30 µM.
Test [15] has as its system F380Y/beta2Delta. Described as above. As to conditions: U2OS BacMam BK variants, at 30 µM.
The target in test [16] is Calcium-activated potassium channel subunit alpha-1 (Homo sapiens) + Leucine-rich repeat-containing protein 26 (Homo sapiens) (UniProt Q12791+Q2I0M4). Described as above. Particulars: U2OS BacMam BK variants, F380Y/Slo1WT/gamma1, at 30 µM.
Sequence of Calcium-activated potassium channel subunit alpha-1 (Homo sapiens) + Leucine-rich repeat-containing protein 26 (Homo sapiens) (Q2I0M4 whole entry, looked up, one chain of several): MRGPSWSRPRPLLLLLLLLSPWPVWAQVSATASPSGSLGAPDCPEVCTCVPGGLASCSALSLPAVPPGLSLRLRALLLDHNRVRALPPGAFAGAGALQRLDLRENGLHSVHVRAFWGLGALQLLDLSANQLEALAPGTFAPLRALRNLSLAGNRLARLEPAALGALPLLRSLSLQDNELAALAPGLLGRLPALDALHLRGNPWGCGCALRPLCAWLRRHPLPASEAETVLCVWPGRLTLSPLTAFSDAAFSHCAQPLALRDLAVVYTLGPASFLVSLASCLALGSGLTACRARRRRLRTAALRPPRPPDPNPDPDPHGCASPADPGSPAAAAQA
Test [17] has as its system R275C. The description is as above. Particulars: U2OS BacMam BK variants, at 30 µM.
Test [18] relates to R275C/beta1. Described as above. As to conditions: U2OS BacMam BK variants, at 30 µM.
The test system of test [19] is R275C/beta2Delta. Described as above. Particulars: U2OS BacMam BK variants, at 30 µM.
[20] abbreviates: measured here: epithelial PC-3E GFP cell survival.
Setting [21] is: measured here: mesenchymal TEM4-18 mCherry cell survival.
The mark [22] stands for this setting: MELAS cybrid survival, CellTiter-Glo 48 h, stronger effect = higher value.
[23] abbreviates: Rieske KO mouse fibroblast survival, CellTiter-Glo 72 h.

Several values for one entry are separate records, joined by “and”; a condition that tells them apart may be missing. Identical values can stand only once. Activity calls are given as the source filed them.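 The calls were made as follows, unless noted: active = thallium flux through the channel raised or lowered by more than 3 SD from vehicle-only wells, actives on both sides; inactive = the rest.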

Sequence of 6-phosphogluconate dehydrogenase, decarboxylating (Homo sapiens) (P52209 whole entry, looked up): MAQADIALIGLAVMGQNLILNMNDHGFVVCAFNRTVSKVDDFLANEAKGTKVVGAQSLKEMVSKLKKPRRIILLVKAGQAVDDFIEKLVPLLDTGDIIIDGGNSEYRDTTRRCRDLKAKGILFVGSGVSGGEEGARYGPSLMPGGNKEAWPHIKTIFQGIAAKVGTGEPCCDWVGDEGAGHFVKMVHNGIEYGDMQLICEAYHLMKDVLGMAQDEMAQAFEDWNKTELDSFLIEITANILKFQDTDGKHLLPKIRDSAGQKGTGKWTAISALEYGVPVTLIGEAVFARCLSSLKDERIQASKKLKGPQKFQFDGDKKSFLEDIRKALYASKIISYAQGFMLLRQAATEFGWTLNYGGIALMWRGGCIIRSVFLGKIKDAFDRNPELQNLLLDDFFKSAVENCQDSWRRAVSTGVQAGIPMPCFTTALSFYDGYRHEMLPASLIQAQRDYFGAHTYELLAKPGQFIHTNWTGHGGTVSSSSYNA

For the compound `CCCc1nc(C(C)(C)O)c(C(=O)OCc2oc(=O)oc2C)n1Cc1ccc(-c2ccccc2-c2nn[nH]n2)cc1`, the parasite load remaining in test [1] is 123% (inactive) and 56.6% (inactive) and 38.5% (inactive). Besides, in [1], the viability was 84.8% and 93.3% and 100%. In addition, in test [2], the inhibition is -1.37% (inactive). Also, in test [3], the mean signal is 232 (inactive). Further, the red/green cell ratio (normalised) in [4] was 1.07 (inactive). Besides, the normalised cell number came out at 1.01 in [4] (setting [20]) and 1.08 in test [4] (setting [21]). Besides, the fold change was 0.993 (inactive) and 0.942 (inactive) and 0.929 (inactive) in test [5] (stronger effect = lower value, cell number ratio, induced over uninduced); 0.262 and 5.26 and 0.77 in [5] (measured here: relative caspase fold change +Dox/-Dox). Moreover, the cell count in test [5] (measured here: total cells with miR-34 induction, stronger effect = lower value) was 7890 and 12500 and 10500; in test [5] (measured here: total cells without miR-34 induction), 7940 and 13300 and 11300. Besides, the z-score in test [6] (setting [22]) is -0.0808 (inactive) and -0.0697 (inactive) and -0.516 (inactive); in [6] (setting [23]) it was -0.0525 and -0.445 and -0.184; in test [9] it was 0.375 (inactive). Also, the remaining NAD in test [7] is 10 nM (inactive). Besides, the luciferase signal in test [8] is 116 AU (inactive).

Consider `CCC/C=C1\OC(=O)C2=C1CCC=C2`, for which, in test [2], the inhibition was 3.63% (inactive). For the same compound, in [4], the red/green cell ratio (normalised) was 1.13 (inactive). The figures for the normalised cell number in test [4] (setting [20]) and in test [4] (setting [21]) were 0.83 and 0.94, respectively.

For `C=CCCCCCCCCCCCC(O)CC(O)CO` (stereo not drawn) (tested in a mixture with another compound), the inhibition in test [2] is -8.17% (inactive). For the same compound, the red/green cell ratio (normalised) in test [4] is 0.87 (inactive). In addition, the normalised cell number in test [4] (setting [20]) was found to be 1.32; in test [4] (setting [21]), 1.14.

As to `CC(=O)N=c1sc(S(N)(=O)=O)nn1C`, the fluorescence ratio in [10] was 1.01 (inactive); in test [13], 1.03 (inactive). Further, the values for the inhibition in test [11], in test [12] and in test [2] were -0.45% (inactive), -3.53% (inactive) and 18.8% (inactive), respectively. Further, the mean signal in test [3] was 273 (inactive). Besides, the red/green cell ratio (normalised) in test [4] was 1.22 (inactive). Moreover, the figures for the normalised cell number in test [4] (setting [20]) and in [4] (setting [21]) were 0.92 and 1.12, respectively. The z-score in test [6] (setting [22]) was -0.23 (inactive) and 0.0575 (inactive); in test [6] (setting [23]) it was -0.175 and -0.724; in test [9], 0.7 (inactive). In test [7], the remaining NAD was 10 nM (inactive). The luciferase signal in test [8] is 80 AU (inactive). Also, the log fold change Tl+ flux in test [14] was 0.00591 (inactive); in test [15] it was 0.00714 (inactive); in test [16], -0.0355 (inactive); in test [17], 0.00598 (inactive); in test [18], -0.028 (inactive); in test [19], -0.0276 (inactive).

Regarding `CC(=O)NC(C(=O)O)C(C)(C)SN=O` (stereo not drawn), in test [2], the inhibition is 3.72% (inactive). Also, the red/green cell ratio (normalised) in [4] was 1.02 (inactive). For the same compound, the normalised cell number in test [4] (setting [20]) worked out at 1.04; in test [4] (setting [21]), 1.06.

Consider `Cn1cc[nH]c1=S`, for which the fluorescence ratio in [10] and in [13] was 1.03 (inactive) in each case. Besides, the inhibition in [11] was -3.18% (inactive); in test [12] it was -5.05% (inactive); in test [2] it was -12.3% (inactive). Further, the mean signal in test [3] is 225 (inactive). Besides, the red/green cell ratio (normalised) in [4] was 0.96 (inactive). Moreover, the values for the normalised cell number in test [4] (setting [20]) and in test [4] (setting [21]) were 1.12 and 1.08, respectively. Moreover, the z-score in test [6] (setting [22]) was -0.106 (inactive) and 0.275 (inactive) and 0.138 (inactive); in [6] (setting [23]) it was 0.1 and 0.646 and -0.619; in test [9] it was 1.27 (inactive) and 0.25 (inactive). Further, the remaining NAD in test [7] was 10 nM (inactive). Further, in test [8], the luciferase signal is 92 AU (inactive). Moreover, the log fold change Tl+ flux in test [14] was 0.00366 (inactive); in [15] it was -0.00456 (inactive); in test [16], -0.014 (inactive); in test [17] it was -0.00969 (inactive); in [18], -0.000997 (inactive); in test [19] it was -0.0252 (inactive).

By viability is commonly meant the share of living cells, or the viability signal relative to a control. For orientation: inhibition means the relative decrease from the control value, in per cent.

(Values after PubChem BioAssay.)
